Data taken from PubChem BioAssay (NCATS).
Records with an inconclusive call do not appear. Calls of active or inactive are those of the source. The call rests on the fitted dose curve; in most records, active means well fitted curve in the direction sought with a large enough effect; inconclusive means small, poorly fitted or top-dose-only effect, or another doubt; inactive means no such curve, though single readings can be large; an effect the other way counts as inactive or inconclusive. Where a SMILES comes first, the peptide text is derived from it.

Tests used:
[1] = system: HACAT; experiment: qHTS assay to identify novel small-molecules to repurpose for Merkel cell carcinoma treatment (AID 1296009); conditions: MCC and control cell lines, CellTiter-Glo viability, 72 h; at 44.8 µM (top of the series) unless noted; further: nearly all actives have a fitted effect of over 60% in size
Method in brief: (§1)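 Cells were incubated with compound for 72 hr at 37 degree celsius before CellTiter-Glo addition. Luminescence was normalized with no-cell wells as full cytotoxicity and DMSO as baseline.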

[2] = system: HEK293T; experiment: as above; conditions: MCC and control cell lines, CellTiter-Glo viability, 72 h; series mostly up to 44.8 µM
Method in brief: as §1

[3] = system: NIH3T3; experiment: as above; conditions: MCC and control cell lines, CellTiter-Glo viability, 72 h; at 44.8 µM (top of the series) unless noted
Method in brief: as §1

[4] = system: C33A; experiment: Primary qHTS to identify gynecologic anti-cancer compounds using libraries of approved drugs and bioactive compounds (AID 1345084); conditions: Gynecologic cancer cell panel viability, ATPlite luminescence, 48 h; series mostly up to 57.5 µM; further: on the % scale 0 is the no-effect control and ±100 the full control effect; nearly all actives have a fitted effect of over 55% in size
Method in brief: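 Five-point cytotoxicity, 48 h drug exposure at 37 C, 5% CO2, on cells seeded 16 h beforehand. ATP content read by ATPlite luminescence.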

COc1c2c(c(C)c3c1C(=O)OC3)OC1(C)CC(O)C3(O)C(C)(C)OC(=O)CCC3(C)C1C2 (stereo not drawn)
inactive: outcome [1] inactive [at 17.4 µM] | Potency [2] | outcome [3] inactive [at 17.4 µM] | Potency [4]

CC(=O)O[C@H]1[C@H](C)[C@@H](O)[C@H]2[C@@H]1C=C(C(=O)O)[C@H]1C[C@@H]3[C@H]([C@H]21)[C@H]1C(=O)O[C@@H]2CC[C@@]3(C)O[C@]1(O)[C@@H]2C
inactive: outcome [1] inactive [at 17.4 µM] | Potency [2] | outcome [3] inactive [at 17.4 µM] | Potency [4]

CC12CC34C=CC(=O)C(C)(CCC(=O)O)C3C(CC1C4)O2 (stereo not drawn)
inactive: outcome [1] | Potency [2] | outcome [3] | Potency [4]

C=CC(C)(CC/C=C(\C)CC/C=C(\C)CC(O)/C=C(\C)C(=O)O)O[C@@H]1O[C@H](CO)[C@@H](O)[C@H](O)[C@H]1O[C@@H]1O[C@H](CO)[C@@H](O)[C@H](O)[C@H]1O (stereo partly drawn)
inactive: outcome [1] inactive [at 17.4 µM] | Potency [2] | outcome [3] inactive [at 17.4 µM] | Potency [4]

CC(=O)OC1C=C(C(=O)O)C2(CO)CCC(C)C(C)(CCc3ccoc3)C2C1 (stereo not drawn)
inactive: outcome [1] inactive [at 17.4 µM] | Potency [2] | outcome [3] inactive [at 17.4 µM] | Potency [4]

CCC(C)(O)C(O)C(=O)OCc1ccc(O[C@@H]2O[C@H](CO)[C@@H](O)[C@H](O)[C@H]2O)c(OC)c1 (stereo partly drawn)
inactive: outcome [1] inactive [at 17.4 µM] | Potency [2] | outcome [3] inactive [at 17.4 µM] | Potency [4]

CO[C@@H](Cc1ccc(OCCc2nc(-c3ccccc3)oc2C)c2ccsc12)C(=O)O
inactive: outcome [1] | Potency [2] | outcome [3] | Potency [4]

FC(F)(F)c1cc(C(F)(F)F)c2ccc3nc(-c4nnco4)cn3c2n1
inactive: outcome [1] | Potency [2] | outcome [3] | Potency [4]

CC(C)(C)c1cc(CN2CCN(CC(O)c3ccc(Cl)cc3)CC2)cc(C(C)(C)C)c1O (stereo not drawn)
inactive: outcome [1] | Potency [2] | outcome [3] | Potency [4]

CC1=CC[C@]2(C(=O)O[C@@H]3O[C@H](CO[C@@H]4O[C@H](CO)[C@@H](O[C@@H]5O[C@@H](C)[C@H](O)[C@@H](O)[C@H]5O)[C@H](O)[C@H]4O)[C@@H](O)[C@H](O)[C@H]3O)CC[C@]3(C)C(CCC4[C@@]5(C)C[C@@H](O)[C@H](O)[C@@](C)(CO)C5CC[C@]43C)C2C1C (stereo partly drawn)
inactive: outcome [1] inactive [at 9.27 µM] | outcome [2] inactive [at 9.27 µM] | outcome [3] inactive [at 9.27 µM] | activity change, negative = cytotoxicity [4] 6.24% [at 11.6 µM]

O=C(O)C[C@H]1CCC(=O)[C@@H]1C/C=C\CCOC1OC(CO)C(O)C(O)C1O (stereo partly drawn)
inactive: outcome [1] | Potency [2] | outcome [3] | Potency [4]

CC/C=C\C[C@H]1C(=O)C=C[C@@H]1CCCCCCCC(=O)O
inactive: outcome [1] | Potency [2] | outcome [3] | Potency [4]

CC1CC(=O)C2=C(O1)OC1(C)CCC3C(C)(C)C=CC(=O)C3(C)C1C2 (stereo not drawn)
inactive: outcome [1] | Potency [2] | outcome [3] | Potency [4]

CC1CCC2C(C)(C)CC(C)(CO)C2(O)C1C(=O)O (stereo not drawn)
inactive: outcome [1] | Potency [2] | outcome [3] | Potency [4]

C[C@@H](O)[C@H](N)C(=O)N1CCC[C@H]1C(=O)N1CCC[C@H]1C(=O)N[C@H](C(N)=O)[C@@H](C)O (H-TPPT-NH2)
inactive: outcome [1] inactive [at 9.27 µM] | outcome [2] inactive [at 9.27 µM] | outcome [3] inactive [at 9.27 µM] | activity change, negative = cytotoxicity [4] 10.5% [at 11.6 µM]

CC1NC(=O)CNC(=O)C(C(C)C)NC(=O)C2CCCN2C(=O)C(C(C)C)NC(=O)C(Cc2c[nH]c3ccccc23)NC1=O (stereo not drawn) (cyclo(GAWVPV); configuration not given here)
inactive: outcome [1] inactive [at 17.4 µM] | Potency [2] | outcome [3] inactive [at 17.4 µM] | Potency [4]

O=S(=O)(NC1CCNCC1)c1cc(S(=O)(=O)c2ccccc2)ccc1C(F)(F)F
inactive: outcome [1] | Potency [2] | outcome [3] | Potency [4]

CC1=CC(=O)CC(C)(C)C1CCC(C)OC1OC(COC(=O)c2cc(O)c(O)c(O)c2)C(O)C(O)C1O (stereo not drawn)
inactive: outcome [1] inactive [at 17.4 µM] | Potency [2] | outcome [3] inactive [at 17.4 µM] | Potency [4]

C=C1C[C@@]23CC[C@@H]4[C@](C)(C(=O)O)CCC[C@@]4(C)C2=CC[C@H]1C3
inactive: outcome [1] | Potency [2] | outcome [3] | Potency [4]

NCCOCCOCCNC(=O)Cc1ccc(Nc2nc(NCc3ccc(F)cc3)nc(NCC3CCCCC3)n2)cc1
inactive: outcome [1] | Potency [2] | outcome [3] | Potency [4]

C=CC(C)(O)CC/C=C(/C)C(=O)OC1C(OC2OCC(OC3OC(CO)C(O)C(O)C3O)C(OC3OCC(O)C(OC4OC(C)C(O)C(O)C4O)C3O)C2O)COC(OC(=O)C23CCC(C)(C)CC2C2=CCC4C5(C)CCC(OC6OC(CO)C(OC7OC(CO)C(O)C(OC8OCC(O)C(O)C8O)C7O)C(O)C6O)C(C)(C)C5CCC4(C)C2(C)CC3O)C1O (stereo not drawn)
inactive: outcome [1] inactive [at 4.96 µM] | outcome [2] inactive [at 4.96 µM] | outcome [3] inactive [at 4.96 µM] | activity change, negative = cytotoxicity [4] 1.13% [at 6.55 µM]

C=CC(C)(C)O[C@@H]1O[C@H](CO[C@@H]2OC[C@](O)(CO)[C@H]2O)[C@@H](O)[C@H](O)[C@H]1O
inactive: outcome [1] | Potency [2] | outcome [3] | Potency [4]
